# Measurements as given in the supplement of paper PMC10849652.
# Targets with a hit are over-represented here; the source holds about 7,900 in all. About 0.6% of all pairs of compound and target were hits. Values without a mark were called inactive.
# What was measured:
# Assay in all cases: log2 fold change, soluble protein after heating vs DMSO (PISA); higher = thermal stabilisation; K562 cells, 10 uM, 30 min; active = over 0.2 and 3.5 SD of the protein, either way, in both replicates (recomputed)
# [1] = compound: COC1=CC=C(C=C1)CN2C=CC3=C2C=C(C=C3)C(=O)NO
# In short: (§1)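 K562 cells at 2×10^6 cells/mL were exposed to 10 μM compound for 30 min, then aliquots were heated for 3 min across 48°C-58°C, pooled, and extracted in PBS containing 0.5% NP-40 at 4°C. The supernatant after 21,000xg for 90 min was taken as soluble protein and measured by TMTpro 16plex LC-MS/MS with channel sums equalised. Thermal stability is reported relative to control samples, with values from duplicates. Fold changes are given on a log2 scale.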
# [2] = compound: CON(C)C(=O)N1N=C(c2cc(F)ccc2F)S[C@@]1(CCCN)c1ccccc1 [filanesib]
# In short: as §1
# [3] = compound: CO[C@H]1C[C@@H]2CC[C@@H](C)[C@@](O)(O2)C(=O)C(=O)N2CCCC[C@H]2C(=O)O[C@H]([C@H](C)C[C@@H]2CC[C@H](n3cnnn3)[C@H](OC)C2)CC(=O)[C@H](C)/C=C(\C)[C@@H](O)[C@@H](OC)C(=O)[C@H](C)C[C@H](C)/C=C/C=C/C=C/1C [zotarolimus]
# In short: as §1
# [4] = compound: COc1cc(C(=O)O)ccc1NC(=O)[C@@H]1N[C@@H](CC(C)(C)C)[C@](C#N)(c2ccc(Cl)cc2F)[C@H]1c1cccc(Cl)c1F [idasanutlin]
# In short: as §1
# [5] = compound: COc1cc(Nc2ncc3c(n2)-c2ccc(Cl)cc2C(c2c(F)cccc2OC)=NC3)ccc1C(=O)O [alisertib]
# In short: as §1
# [6] = compound: COc1cc2nc(-c3cc(F)ccc3O)nc(N[C@@H]3CNC[C@H]3C(C)(C)O)c2cc1OC
# In short: as §1
# [7] = compound: COc1cc2ncnc(Nc3ccc(F)c(Cl)c3)c2cc1OCCCN1CCOCC1 [gefitinib]
# In short: as §1
# [8] = compound: COc1cccc2cc(-c3nc([C@H]4CC[C@H](C(=O)O)CC4)n4ncnc(N)c34)[nH]c12
# In short: as §1
# [9] = compound: CS(=O)(=O)CCNCc1ccc(-c2ccc3ncnc(Nc4ccc(OCc5cccc(F)c5)c(Cl)c4)c3c2)o1 [lapatinib]
# In short: as §1
# [10] = compound: CS(=O)(=O)N1CCN(Cc2cc3nc(-c4cccc5[nH]ncc45)nc(N4CCOCC4)c3s2)CC1 [pictilisib]
# In short: as §1
# Sequence of UniProt P05543 (P05543 whole entry, looked up): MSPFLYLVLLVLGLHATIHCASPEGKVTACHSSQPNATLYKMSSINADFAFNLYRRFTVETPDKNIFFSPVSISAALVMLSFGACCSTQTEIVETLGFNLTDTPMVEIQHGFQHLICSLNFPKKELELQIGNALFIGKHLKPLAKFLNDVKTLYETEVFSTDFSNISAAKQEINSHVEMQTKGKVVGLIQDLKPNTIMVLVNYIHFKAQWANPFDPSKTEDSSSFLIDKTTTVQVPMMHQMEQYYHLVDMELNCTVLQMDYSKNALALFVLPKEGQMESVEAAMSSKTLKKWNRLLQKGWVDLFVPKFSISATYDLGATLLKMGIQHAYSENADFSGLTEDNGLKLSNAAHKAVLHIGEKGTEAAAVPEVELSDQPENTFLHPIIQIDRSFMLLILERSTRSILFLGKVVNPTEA
# Sequence of UniProt O75792 (O75792 whole entry, looked up): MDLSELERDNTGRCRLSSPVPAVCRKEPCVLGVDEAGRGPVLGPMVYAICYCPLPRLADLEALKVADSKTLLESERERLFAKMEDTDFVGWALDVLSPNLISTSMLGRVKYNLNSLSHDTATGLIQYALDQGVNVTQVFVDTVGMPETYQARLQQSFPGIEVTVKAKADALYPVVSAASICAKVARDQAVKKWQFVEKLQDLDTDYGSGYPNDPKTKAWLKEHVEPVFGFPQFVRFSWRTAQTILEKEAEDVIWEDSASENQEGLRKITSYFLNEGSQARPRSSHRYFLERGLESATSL
# Sequence of UniProt Q7L4I2 (Q7L4I2 whole entry, looked up): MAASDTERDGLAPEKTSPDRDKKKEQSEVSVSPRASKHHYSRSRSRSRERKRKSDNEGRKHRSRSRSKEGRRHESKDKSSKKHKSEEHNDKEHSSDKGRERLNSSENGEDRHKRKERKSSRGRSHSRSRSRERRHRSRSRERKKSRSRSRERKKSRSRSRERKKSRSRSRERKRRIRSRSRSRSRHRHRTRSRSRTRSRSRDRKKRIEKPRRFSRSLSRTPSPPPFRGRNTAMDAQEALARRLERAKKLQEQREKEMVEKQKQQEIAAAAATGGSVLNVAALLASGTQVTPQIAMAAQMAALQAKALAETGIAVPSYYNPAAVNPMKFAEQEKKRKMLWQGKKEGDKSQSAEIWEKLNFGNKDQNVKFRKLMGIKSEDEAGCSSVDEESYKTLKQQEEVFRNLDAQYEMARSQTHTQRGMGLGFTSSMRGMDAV
# Sequence of UniProt Q14498 (Q14498 whole entry, looked up): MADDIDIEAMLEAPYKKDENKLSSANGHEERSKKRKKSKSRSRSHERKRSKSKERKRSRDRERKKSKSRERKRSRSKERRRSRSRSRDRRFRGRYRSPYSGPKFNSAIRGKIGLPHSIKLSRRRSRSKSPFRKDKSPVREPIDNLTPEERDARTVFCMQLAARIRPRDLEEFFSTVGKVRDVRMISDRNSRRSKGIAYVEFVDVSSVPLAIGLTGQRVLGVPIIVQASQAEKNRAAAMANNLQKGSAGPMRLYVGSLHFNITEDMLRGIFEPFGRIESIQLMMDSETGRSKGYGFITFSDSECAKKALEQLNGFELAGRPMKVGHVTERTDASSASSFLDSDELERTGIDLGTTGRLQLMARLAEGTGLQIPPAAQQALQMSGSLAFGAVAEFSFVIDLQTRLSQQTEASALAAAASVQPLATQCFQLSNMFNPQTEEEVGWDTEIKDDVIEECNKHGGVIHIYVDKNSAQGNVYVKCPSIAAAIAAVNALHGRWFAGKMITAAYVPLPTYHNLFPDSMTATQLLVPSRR
# Sequence of UniProt Q86TU7 (Q86TU7 whole entry, looked up): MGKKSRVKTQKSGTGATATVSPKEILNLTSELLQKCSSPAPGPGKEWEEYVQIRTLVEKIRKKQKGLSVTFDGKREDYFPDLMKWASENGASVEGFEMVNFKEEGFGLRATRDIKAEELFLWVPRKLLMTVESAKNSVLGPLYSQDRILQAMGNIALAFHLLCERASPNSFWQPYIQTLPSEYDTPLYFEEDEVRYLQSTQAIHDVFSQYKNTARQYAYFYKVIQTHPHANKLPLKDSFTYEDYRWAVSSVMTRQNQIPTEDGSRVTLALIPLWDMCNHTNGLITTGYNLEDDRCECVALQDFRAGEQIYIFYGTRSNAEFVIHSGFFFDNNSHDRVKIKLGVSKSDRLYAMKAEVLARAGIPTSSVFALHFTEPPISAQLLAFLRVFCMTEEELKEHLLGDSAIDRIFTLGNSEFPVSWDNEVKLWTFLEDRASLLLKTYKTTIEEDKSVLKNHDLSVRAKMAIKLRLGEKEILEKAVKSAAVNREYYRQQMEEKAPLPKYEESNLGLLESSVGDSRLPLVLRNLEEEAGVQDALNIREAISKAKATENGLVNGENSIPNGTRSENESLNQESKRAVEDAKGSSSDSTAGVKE
# Sequence of UniProt Q99643 (Q99643 whole entry, looked up): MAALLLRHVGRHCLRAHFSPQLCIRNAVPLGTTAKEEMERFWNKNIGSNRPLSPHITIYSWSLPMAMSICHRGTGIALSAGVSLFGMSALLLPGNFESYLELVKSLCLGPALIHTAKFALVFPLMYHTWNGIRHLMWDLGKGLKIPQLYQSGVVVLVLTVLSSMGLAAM
# Sequence of UniProt Q9BUV8 (Q9BUV8 whole entry, looked up): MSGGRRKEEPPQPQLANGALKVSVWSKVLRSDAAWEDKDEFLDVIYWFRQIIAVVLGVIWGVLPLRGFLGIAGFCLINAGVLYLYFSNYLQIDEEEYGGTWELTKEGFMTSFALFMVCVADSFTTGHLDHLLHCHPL
# Sequence of UniProt Q8IZV5 (Q8IZV5 whole entry, looked up): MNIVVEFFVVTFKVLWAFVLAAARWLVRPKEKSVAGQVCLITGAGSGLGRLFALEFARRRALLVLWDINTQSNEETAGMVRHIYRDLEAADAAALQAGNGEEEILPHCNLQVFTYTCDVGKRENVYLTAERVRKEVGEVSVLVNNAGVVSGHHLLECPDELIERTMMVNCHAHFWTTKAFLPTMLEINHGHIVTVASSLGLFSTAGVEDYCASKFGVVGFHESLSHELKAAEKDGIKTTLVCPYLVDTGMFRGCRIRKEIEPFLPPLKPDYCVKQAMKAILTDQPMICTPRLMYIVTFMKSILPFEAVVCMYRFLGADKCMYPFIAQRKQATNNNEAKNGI
# Sequence of UniProt Q13530 (Q13530 whole entry, looked up): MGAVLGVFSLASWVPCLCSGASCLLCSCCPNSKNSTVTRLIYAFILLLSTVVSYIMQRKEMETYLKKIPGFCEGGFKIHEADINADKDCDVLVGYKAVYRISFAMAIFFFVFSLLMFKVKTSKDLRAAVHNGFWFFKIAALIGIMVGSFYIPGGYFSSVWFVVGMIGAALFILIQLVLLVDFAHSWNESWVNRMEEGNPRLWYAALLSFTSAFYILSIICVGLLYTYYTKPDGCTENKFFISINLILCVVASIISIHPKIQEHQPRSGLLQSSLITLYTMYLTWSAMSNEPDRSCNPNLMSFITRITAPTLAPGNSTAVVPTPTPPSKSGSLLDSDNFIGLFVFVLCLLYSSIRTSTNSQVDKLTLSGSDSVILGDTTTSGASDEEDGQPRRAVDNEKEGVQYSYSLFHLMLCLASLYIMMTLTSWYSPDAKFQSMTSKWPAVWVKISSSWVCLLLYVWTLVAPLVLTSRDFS
# Sequence of UniProt Q96I25 (Q96I25 whole entry, looked up): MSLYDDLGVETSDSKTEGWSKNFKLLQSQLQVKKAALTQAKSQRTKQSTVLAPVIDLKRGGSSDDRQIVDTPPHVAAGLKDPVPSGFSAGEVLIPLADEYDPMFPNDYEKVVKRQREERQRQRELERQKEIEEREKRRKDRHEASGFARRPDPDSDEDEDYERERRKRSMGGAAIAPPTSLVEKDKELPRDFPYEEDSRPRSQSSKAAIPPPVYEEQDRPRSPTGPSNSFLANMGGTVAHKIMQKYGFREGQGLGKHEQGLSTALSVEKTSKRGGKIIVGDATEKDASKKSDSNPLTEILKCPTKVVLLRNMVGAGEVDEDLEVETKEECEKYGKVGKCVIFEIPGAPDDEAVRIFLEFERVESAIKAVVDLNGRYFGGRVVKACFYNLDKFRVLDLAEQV
# Sequence of UniProt Q9NX18 (Q9NX18 whole entry, looked up): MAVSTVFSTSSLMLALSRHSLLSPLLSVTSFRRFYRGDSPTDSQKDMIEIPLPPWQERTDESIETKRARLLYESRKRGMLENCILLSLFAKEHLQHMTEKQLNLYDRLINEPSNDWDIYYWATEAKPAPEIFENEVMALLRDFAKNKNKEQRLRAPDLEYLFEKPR
Target,log2 fold change [1],log2 fold change [2],log2 fold change [3],log2 fold change [4],log2 fold change [5],log2 fold change [6],log2 fold change [7],log2 fold change [8],log2 fold change [9],log2 fold change [10]
RABGAP1L isoform 5 (UniProt Q5R372),0.117,0.108,-0.008,0.05,-0.071,0.065,-0.097,0.007,-0.027,
RNASEH2A (UniProt O75792),0.029,-0.005,0.034,-0.007,-0.016,0.049,-0.013,0.031,-0.029,0.234
SERINC3 (UniProt Q13530),-0.015,-0.222,-0.062,0.136,0,-0.17,-0.069,0.042,-0.181,0.181
SERPINA7 (UniProt P05543),-0.213,0.251,-0.206,0.071,0.052,0.008,-0.157,0.381,-0.017,-0.088
RPS2 (UniProt P15880),-0.049,0.214,-0.013,0.114,-0.1,-0.027,-0.05,-0.184,0.094,-0.143
RSRC2 (UniProt Q7L4I2),0.033,0.066,-0.002,0.048,-0.102,0.034,0.005,0.022,-0.021,0.011
RANBP2 (UniProt P49792),0.334 (active),-0.048,0.029,-0.005,0.079,0.044,0.05,-0.097,-0.07,-0.002
SDHC (UniProt Q99643),0.088,0.088,0.094,-0.238,0.023,-0.107,0.042,0.04,-0.081,-0.006
RPS19 (UniProt P39019),0,0.102,-0.015,0.113,-0.114,-0.024,-0.049,-0.12,0.059,-0.137
SEC16A isoform 5 (UniProt O15027),0.079,0.037,-0.01,-0.021,0,0.007,0.046,-0.148,0.017,-0.003
SCAMP2 (UniProt H3BUB6),-0.27,0.126,-0.217,0.134,-0.019,0.319,0.003,0.188,-0.329,
RPS16 (UniProt P62249),-0.117,0.092,0.025,0.093,-0.167,-0.027,-0.014,-0.199,0.046,-0.162
SCPEP1 (UniProt Q9HB40),0.078,-0.082,0.009,0.002,0.007,-0.058,-0.014,0.057,-0.021,0.096
RBM17 (UniProt Q96I25),0.026,0.038,0.064,0.121,-0.055,-0.031,0.003,0.019,0,-0.276
RPS12 (UniProt P25398),-0.009,0.018,-0.026,0.048,-0.17,-0.057,-0.02,-0.159,0.062,-0.033
SDHAF2 (UniProt Q9NX18),0.063,-0.03,0.068,-0.085,0.02,-0.163,0.09,0.102,-0.013,0.091
SETD3 (UniProt Q86TU7),-0.254 (active),-0.132,0.009,-0.086,-0.022,0.052,0.017,0.048,-0.013,0.03
RIOK3 (UniProt O14730),-0.039,-0.049,-0.019,0.052,-0.029,-0.009,0.007,0.01,0.003,0.095
RRS1 (UniProt Q15050),-0.111,0.593,0.033,0.262,-0.171,0.01,0.005,-0.169,0.137,-0.096
RAB5IF isoform 5 (UniProt Q9BUV8),0.429 (active),-0.243,-0.074,-0.015,-0.081,-0.021,0.018,0.002,0.006,0.006
RDH10 (UniProt Q8IZV5),-0.007,-0.023,-0.03,-0.14,0.013,0.031,0.083,0.036,0.037,0.009
RMC1 (UniProt Q96DM3),-0.002,-0.058,-0.015,-0.047,-0.059,-0.006,0.045,0.044,-0.029,-0.105
REEP4 (UniProt Q9H6H4),-0.039,-0.072,-0.034,0.033,-0.07,-0.32 (active),-0.032,-0.031,0.121,-0.175
RARS (UniProt P54136),-0.045,0.079,0.049,0.052,-0.059,-0.032,-0.025,-0.203,-0.008,-0.07
RPA1 (UniProt P27694),0.053,-0.006,0.018,-0.042,0.027,0.049,-0.001,-0.133,0.006,-0.088
RETSAT (UniProt Q6NUM9),0.051,0.109,0.094,-0.077,0.067,0.064,0.052,-0.093,0.192,0.074
RPS13 (UniProt P62277),-0.132,0.394,0.015,0.145,-0.164,-0.012,-0.051,-0.316,0.117,-0.226
RPS14 (UniProt P62263),0.034,0.046,0.028,0.062,-0.209,-0.047,-0.048,-0.154,0.132,-0.321
RBM39 (UniProt Q14498),0.117,0.129,-0.006,0.262,-0.058,-0.055,-0.019,0.009,0.026,-0.014
SEC31A (UniProt O94979),0.01,0.063,0.029,-0.039,0.006,0.211,0.008,-0.01,-0.036,-0.002
